# Source: PubChem BioAssay (EPA / NIEHS)
# Inconclusive results are not listed. More than one record can exist for a structure, and the calls need not agree. The source made the active and inactive calls. The calls were made as follows: active = hit-call score of the fitted dose curve at least 0.9, where 1 is the maximum; inconclusive = response in the unintended direction; inactive = score below 0.9.
# Experiments:
# [1] = target: bovine Gamma-Aminobutyric Acid Type A Receptor Agonist (GABAR Agonist), GABRA1 (gene 780973) (UniProt P08219); test: NVS_LGIC_bGABAR_Agonist: NovaScreen (NVS) Ligand-Gated Ion Channel Assay for bovine Gamma-Aminobutyric Acid Type A Receptor Agonist (GABAR Agonist) (AID 2283338)
# Method in brief: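 Radioligand binding to bovine cerebellar membranes in agonist format, read by filter-based scintillation counting after 1 h. Primary screen in duplicate at 25 uM, with actives followed in concentration series. Gain of signal versus DMSO.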
# [2] = target: Estrogen receptor (Homo sapiens) (UniProt P03372); test: OT_ER_ERaERa_1440: Odyssey Thera (OT) 24-hour HEK293T Protein-Complementation Assay for Estrogen Receptor-alpha/-alpha Homodimer (AID 2283349);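 also: hits raise fluorescence above DMSO for agonists and antagonists alike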
# Method in brief: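 Readout is the rise in mean fluorescence from reporter fragment complementation when ERα LBD (aa 310-547) units dimerize in HEK293T cells. Measured 24 h after dosing and analysed as increase over DMSO control.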
# [3] = target: Estrogen receptor (Homo sapiens) (UniProt P03372); test: OT_ER_ERaERa_0480: Odyssey Thera (OT) 8-hour HEK293T Protein-Complementation Assay for Estrogen Receptor-alpha/-alpha Homodimer (AID 2283351);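 also: rise in fluorescence from reassembled reporter fragments on ERα LBD homodimer in nucleus or whole cell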
# Method in brief: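 HEK293T, stable ERα LBD (aa 310-547) PCA homodimer; 8 h compound exposure; fluorescence intensity, laser scanning cytometer; positive fitting direction, DMSO baseline.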
# [4] = target: Bile acid receptor (Homo sapiens) (UniProt Q96RI1); test: NVS_NR_hFXR_Antagonist: NovaScreen (NVS) Nuclear Receptor Binding Assay for human Farnesoid X Receptor Antagonism (FXR) (AID 2283350)
# Method in brief: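 Cell-free TR-FRET ligand-binding read-out on human FXR (NR1H4) in antagonist mode, measured 1 h after dosing. Primary screen in duplicate at 25 uM, actives retested in concentration series; signal loss scored versus DMSO.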
# [5] = target: bovine Estrogen Receptor (ER), ESR1 (gene 407238) (UniProt P49884); test: NVS_NR_bER: NovaScreen (NVS) Nuclear Receptor Binding Assay for bovine Estrogen Receptor (ER) (AID 2283345);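 also: actives lower the bound radioligand count which means they displace the ER ligand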
# Method in brief: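 Scintillation counting of displaced radioligand gave the readout; bovine uterine membrane extract supplied the receptor. Measured 18 h post-dose, normalized to DMSO baseline. Single 25 uM duplicate screen preceded concentration-response follow-up.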
# [6] = target: Androgen Receptor/SRC-1 Co-activator, AR (gene 367) (UniProt P10275); test: OT_AR_ARSRC1_0960: Odyssey Thera (OT) 16-hour HEK293T Protein-Complementation Assay for Androgen Receptor/SRC-1 Co-activator (AID 2283353);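 also: actives raise the signal above DMSO so potency reflects increased AR and SRC-1 complex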
# Method in brief: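 Split-Venus PCA, AR/SRC-1 fusions, stable HEK293T; 16 h compound exposure; imaged at 488 and 635 nm; N/C ratio (488 nm channel), min 400 cells/image; positive-direction fit, DMSO baseline.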
# [7] = target: Androgen Receptor/SRC-1 Co-activator, AR (gene 367) (UniProt P10275); test: OT_AR_ARSRC1_0480: Odyssey Thera (OT) 8-hour HEK293T Protein-Complementation Assay for Androgen Receptor/SRC-1 Co-activator (AID 2283354);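 also: hits raise the complementation signal above DMSO so AC50 marks enhancers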
# Method in brief: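 HEK293T cells stably expressing AR and SRC-1 fused to split Venus YFP fragments via (Gly4Ser)2 linkers were read 8 h after compound dosing. Complementation was imaged at 488 and 635nm, and nuclear/cytoplasmic fluorescence ratio (488nm) was taken over ≥400 cells; gain-of-signal versus DMSO.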
# [8] = target: chimpanzee Androgen Receptor (AR), AR (gene 747460) (UniProt O97775); test: NVS_NR_cAR: NovaScreen (NVS) Nuclear Receptor Binding Assay for chimpanzee Androgen Receptor (AR) (AID 2283346);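 also: radioligand displacement from AR measured by scintillation counting in a cell-free assay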
# Method in brief: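 Cell-free radioligand displacement using receptor protein extracted from Sf9/Sf21 cells; bound radioligand measured by scintillation counting 72 hours after chemical dosing. Loss of signal versus DMSO baseline indicates binding; primary screen single-concentration in duplicate at 25 uM, actives followed in concentration series.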
# Androgen Receptor/SRC-1 Co-activator, AR (gene 367), sequence (P10275 whole entry, looked up, the tested form may be a part): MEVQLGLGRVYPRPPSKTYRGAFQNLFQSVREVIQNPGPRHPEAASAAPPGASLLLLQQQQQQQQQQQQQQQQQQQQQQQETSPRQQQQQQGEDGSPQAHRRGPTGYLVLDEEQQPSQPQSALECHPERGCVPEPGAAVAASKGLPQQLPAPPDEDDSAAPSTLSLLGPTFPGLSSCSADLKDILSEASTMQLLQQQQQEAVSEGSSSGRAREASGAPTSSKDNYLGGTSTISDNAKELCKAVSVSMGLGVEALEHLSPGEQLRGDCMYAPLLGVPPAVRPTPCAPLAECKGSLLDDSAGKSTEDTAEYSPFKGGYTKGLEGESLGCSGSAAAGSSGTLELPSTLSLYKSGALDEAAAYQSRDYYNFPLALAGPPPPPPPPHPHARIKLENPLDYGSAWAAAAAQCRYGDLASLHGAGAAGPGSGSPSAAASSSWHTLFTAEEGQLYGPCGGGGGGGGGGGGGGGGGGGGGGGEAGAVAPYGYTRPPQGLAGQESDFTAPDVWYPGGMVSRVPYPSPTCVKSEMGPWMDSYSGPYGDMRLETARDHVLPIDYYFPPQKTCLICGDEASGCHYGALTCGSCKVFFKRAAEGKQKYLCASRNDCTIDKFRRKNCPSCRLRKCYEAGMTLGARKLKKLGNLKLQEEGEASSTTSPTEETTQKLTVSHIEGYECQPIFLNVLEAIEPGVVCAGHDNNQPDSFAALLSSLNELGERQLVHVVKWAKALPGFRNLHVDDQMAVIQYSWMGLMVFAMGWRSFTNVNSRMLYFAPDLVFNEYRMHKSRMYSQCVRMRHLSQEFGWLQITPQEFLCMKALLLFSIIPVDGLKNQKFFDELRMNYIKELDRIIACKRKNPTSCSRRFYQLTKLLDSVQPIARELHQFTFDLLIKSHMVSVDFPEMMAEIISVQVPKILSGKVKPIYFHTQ
# bovine Estrogen Receptor (ER), ESR1 (gene 407238), sequence (P49884 whole entry, looked up): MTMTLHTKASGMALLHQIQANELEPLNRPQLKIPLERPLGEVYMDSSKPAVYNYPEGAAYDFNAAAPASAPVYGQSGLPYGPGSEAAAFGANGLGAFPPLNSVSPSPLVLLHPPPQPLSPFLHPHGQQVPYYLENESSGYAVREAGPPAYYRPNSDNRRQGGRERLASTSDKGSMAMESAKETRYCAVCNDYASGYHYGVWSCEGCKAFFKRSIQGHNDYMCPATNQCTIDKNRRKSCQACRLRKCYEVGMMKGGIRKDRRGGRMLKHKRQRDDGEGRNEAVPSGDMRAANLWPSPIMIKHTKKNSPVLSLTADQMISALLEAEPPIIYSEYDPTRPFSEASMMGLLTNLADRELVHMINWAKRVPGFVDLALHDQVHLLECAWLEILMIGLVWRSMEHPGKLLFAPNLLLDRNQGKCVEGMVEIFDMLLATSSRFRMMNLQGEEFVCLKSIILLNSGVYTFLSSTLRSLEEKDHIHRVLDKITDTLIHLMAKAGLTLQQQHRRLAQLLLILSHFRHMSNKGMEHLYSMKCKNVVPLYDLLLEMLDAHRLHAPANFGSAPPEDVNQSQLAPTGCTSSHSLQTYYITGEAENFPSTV
# Bile acid receptor (Homo sapiens), sequence (Q96RI1 whole entry, looked up): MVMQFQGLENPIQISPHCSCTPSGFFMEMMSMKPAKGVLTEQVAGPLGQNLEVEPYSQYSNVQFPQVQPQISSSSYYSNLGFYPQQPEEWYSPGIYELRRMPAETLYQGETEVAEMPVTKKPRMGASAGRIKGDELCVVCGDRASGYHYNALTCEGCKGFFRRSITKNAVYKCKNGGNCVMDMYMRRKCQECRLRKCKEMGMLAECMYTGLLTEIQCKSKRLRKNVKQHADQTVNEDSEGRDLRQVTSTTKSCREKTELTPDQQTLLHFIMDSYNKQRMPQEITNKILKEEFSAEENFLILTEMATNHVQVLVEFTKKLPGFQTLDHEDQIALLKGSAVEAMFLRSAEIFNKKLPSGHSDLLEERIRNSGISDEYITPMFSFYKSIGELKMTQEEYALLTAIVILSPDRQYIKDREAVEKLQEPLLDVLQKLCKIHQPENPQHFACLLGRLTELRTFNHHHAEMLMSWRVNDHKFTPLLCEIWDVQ
# Estrogen receptor (Homo sapiens), sequence (P03372 whole entry, looked up, the tested form may be a part): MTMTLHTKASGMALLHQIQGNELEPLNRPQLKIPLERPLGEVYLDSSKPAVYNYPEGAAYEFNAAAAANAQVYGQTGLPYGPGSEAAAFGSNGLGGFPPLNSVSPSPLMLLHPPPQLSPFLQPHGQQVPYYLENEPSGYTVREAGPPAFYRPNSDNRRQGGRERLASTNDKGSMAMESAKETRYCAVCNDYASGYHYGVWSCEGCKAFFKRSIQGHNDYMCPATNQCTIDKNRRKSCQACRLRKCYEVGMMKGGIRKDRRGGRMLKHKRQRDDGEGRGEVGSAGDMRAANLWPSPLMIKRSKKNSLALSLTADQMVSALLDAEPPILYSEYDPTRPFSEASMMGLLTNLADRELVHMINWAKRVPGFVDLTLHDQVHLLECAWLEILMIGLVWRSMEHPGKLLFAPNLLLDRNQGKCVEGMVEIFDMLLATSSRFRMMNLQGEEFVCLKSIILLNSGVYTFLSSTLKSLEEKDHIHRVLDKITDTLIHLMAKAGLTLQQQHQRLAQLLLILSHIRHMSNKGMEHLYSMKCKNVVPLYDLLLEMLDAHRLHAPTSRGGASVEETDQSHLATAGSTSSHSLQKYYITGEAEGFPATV
# chimpanzee Androgen Receptor (AR), AR (gene 747460), sequence (O97775 whole entry, looked up): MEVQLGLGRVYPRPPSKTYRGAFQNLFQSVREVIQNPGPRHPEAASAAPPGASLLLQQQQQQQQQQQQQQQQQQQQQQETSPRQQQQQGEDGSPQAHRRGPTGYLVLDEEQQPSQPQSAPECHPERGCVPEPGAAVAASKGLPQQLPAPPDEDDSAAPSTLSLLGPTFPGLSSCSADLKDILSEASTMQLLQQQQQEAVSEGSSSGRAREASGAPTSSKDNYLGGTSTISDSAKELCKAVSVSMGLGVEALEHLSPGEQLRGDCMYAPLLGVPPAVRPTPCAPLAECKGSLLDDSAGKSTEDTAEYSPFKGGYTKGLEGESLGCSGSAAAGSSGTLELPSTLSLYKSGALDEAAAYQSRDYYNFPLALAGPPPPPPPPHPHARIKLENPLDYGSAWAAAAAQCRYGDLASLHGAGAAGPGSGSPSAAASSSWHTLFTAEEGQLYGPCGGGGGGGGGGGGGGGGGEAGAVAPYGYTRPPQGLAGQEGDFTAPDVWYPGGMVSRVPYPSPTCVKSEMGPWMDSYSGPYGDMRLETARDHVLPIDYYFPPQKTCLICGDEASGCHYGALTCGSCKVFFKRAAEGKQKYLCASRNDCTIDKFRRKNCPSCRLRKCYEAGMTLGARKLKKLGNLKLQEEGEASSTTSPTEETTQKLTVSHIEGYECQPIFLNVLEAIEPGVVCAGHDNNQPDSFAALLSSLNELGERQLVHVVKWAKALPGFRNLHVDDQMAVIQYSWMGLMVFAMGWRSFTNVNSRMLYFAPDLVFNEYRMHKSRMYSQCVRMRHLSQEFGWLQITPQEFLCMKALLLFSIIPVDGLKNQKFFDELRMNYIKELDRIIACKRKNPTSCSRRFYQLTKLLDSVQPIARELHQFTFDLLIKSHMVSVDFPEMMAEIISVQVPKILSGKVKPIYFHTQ
# bovine Gamma-Aminobutyric Acid Type A Receptor Agonist (GABAR Agonist), GABRA1 (gene 780973), sequence (P08219 whole entry, looked up): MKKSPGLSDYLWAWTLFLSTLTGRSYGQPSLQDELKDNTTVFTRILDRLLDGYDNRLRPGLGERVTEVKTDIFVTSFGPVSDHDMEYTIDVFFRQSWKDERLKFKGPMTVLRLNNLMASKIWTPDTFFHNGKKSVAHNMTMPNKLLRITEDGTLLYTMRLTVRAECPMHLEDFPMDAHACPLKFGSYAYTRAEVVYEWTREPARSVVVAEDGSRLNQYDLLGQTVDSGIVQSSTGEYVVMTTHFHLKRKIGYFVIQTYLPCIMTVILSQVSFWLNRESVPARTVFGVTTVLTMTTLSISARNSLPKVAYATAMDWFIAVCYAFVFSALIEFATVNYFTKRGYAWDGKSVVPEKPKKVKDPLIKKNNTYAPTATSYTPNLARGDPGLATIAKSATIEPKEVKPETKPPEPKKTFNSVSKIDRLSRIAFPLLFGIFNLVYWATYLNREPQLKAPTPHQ
structure (smiles),measurement,setting,value
CCCCCCCCCCCCCCCS(=O)(=O)Oc1ccccc1,outcome,[1],inactive
same,outcome,[2],inactive
same,outcome,[3],inactive
CC(C)CCCCCCOC(=O)CCCCC(=O)OCCCCCCC(C)C,outcome,[2],inactive
same,outcome,[4],inactive
same,outcome,[3],inactive
CCCCCCCCOC(=O)CCCCCCCCC(=O)OCCCCCCCC,outcome,[2],inactive
same,outcome,[3],inactive
CCCCOCCO,outcome,[2],inactive
same,outcome,[3],inactive
O=[N+]([O-])c1ccc(O)cc1,outcome,[5],inactive
same,outcome,[2],inactive
same,outcome,[3],inactive
OCCC(F)(F)C(F)(F)C(F)(F)C(F)(F)C(F)(F)C(F)(F)F,outcome,[2],inactive
same,outcome,[3],inactive
CC(O)CO (stereo not drawn),outcome,[2],inactive
same,outcome,[4],inactive
same,outcome,[3],inactive
C=C(C)C(=O)OCCC(F)(F)C(F)(F)C(F)(F)C(F)(F)C(F)(F)C(F)(F)F,outcome,[5],inactive
same,outcome,[2],inactive
same,outcome,[3],inactive
CCCCC(CC)COC(=O)CCCCC(=O)OCC(CC)CCCC (stereo not drawn),outcome,[2],inactive
same,outcome,[4],inactive
same,outcome,[3],inactive
c1ccc2c(c1)Cc1ccccc1-2,outcome,[2],inactive
same,outcome,[3],inactive
Cc1ccc(S(=O)(=O)O)c(C)c1,AC50,[2],56.2 µM (active)
same,outcome,[2],inactive
same,outcome,[3],inactive
CC(O)C(=O)O (stereo not drawn),outcome,[2],inactive
same,outcome,[3],inactive
CN1CCC[C@H]1c1cccnc1,outcome,[5],inactive
same,outcome,[2],inactive
same,outcome,[3],inactive
CCCCCCCCC(=O)O,outcome,[2],inactive
same,outcome,[3],inactive
N#C[C@@H]1CC(F)(F)CN1C(=O)CNC1CC2CCC(C1)N2c1ncccn1 (stereo partly drawn),outcome,[2],inactive
same,outcome,[3],inactive
same,outcome,[6],inactive
same,outcome,[7],inactive
COCC(C)O (stereo not drawn),AC50,[5],3.69 µM (active)
same,outcome,[2],inactive
same,outcome,[3],inactive
CCCCCCC(=O)O,outcome,[2],inactive
same,outcome,[3],inactive
CCc1nn(C2CCCCC2)c2cc(C3(C#N)CCC(C(=O)O)CC3)ccc12 (stereo not drawn),outcome,[2],inactive
same,outcome,[3],inactive
CC(C)(C)c1cc(C(C)(C)C)c(O)c(C(C)(C)C)c1,outcome,[2],inactive
same,outcome,[3],inactive
CCOC(=O)CC(O)(CC(=O)OCC)C(=O)OCC,outcome,[2],inactive
same,outcome,[3],inactive
Cc1cc(C)c(O)c(C)c1,outcome,[2],inactive
same,outcome,[3],inactive
OC1CCCCC1,outcome,[2],inactive
same,outcome,[3],inactive
CCCCCCCCCCCCN1CCCC1=O,outcome,[2],inactive
CC(=O)CC(C)(C)O,outcome,[2],inactive
same,outcome,[3],inactive
same,outcome,[6],inactive
same,outcome,[7],inactive
Cc1cc(CCN2CCN(c3nsc4ccccc34)CC2)cc2c1NC(=O)CC2(C)C,outcome,[5],inactive
same,outcome,[2],inactive
same,outcome,[3],inactive
same,AC50,[6],12.6 µM (active)
same,AC50,[7],15.4 µM (active)
CC(C)(C)c1ccc(O)c(C(C)(C)C)c1,outcome,[2],inactive
same,outcome,[3],inactive
Oc1cccc(O)c1,outcome,[2],inactive
same,outcome,[3],inactive
c1ccc2c(c1)ccc1ccccc12,outcome,[2],inactive
same,outcome,[3],inactive
same,outcome,[6],inactive
same,outcome,[7],inactive
CC(C)(C)CC(C)(C)c1ccc(O)c(-n2nc3ccccc3n2)c1,outcome,[2],inactive
same,outcome,[3],inactive
Nc1cccc2c(N)cccc12,AC50,[2],11.9 µM (active)
same,outcome,[3],inactive
CCCCC(CC)COC(=O)CCCCC(=O)OCc1ccccc1 (stereo not drawn),outcome,[8],inactive
same,outcome,[2],inactive
same,outcome,[3],inactive
CC(C)(C)c1cccc(C(C)(C)C)c1O,outcome,[2],inactive
same,outcome,[3],inactive
CCCCCCCCCCCCCC[N+](C)(C)C,outcome,[8],inactive
same,outcome,[3],inactive
CN1CCN(c2ccccc2/C=C2\SCCN(c3ccc(Cl)c(Cl)c3)C2=O)CC1,outcome,[5],inactive
same,outcome,[2],inactive
same,outcome,[4],inactive
same,outcome,[3],inactive
